Experiment [1] has as its target T1, Aspartate--tRNA(Asp/Asn) ligase (Mycobacterium tuberculosis (strain ATCC 25618 / H37Rv)) (UniProt P9WFW3). Further: in the data most compounds retested in dose-response had high values.
T1 sequence (whole entry): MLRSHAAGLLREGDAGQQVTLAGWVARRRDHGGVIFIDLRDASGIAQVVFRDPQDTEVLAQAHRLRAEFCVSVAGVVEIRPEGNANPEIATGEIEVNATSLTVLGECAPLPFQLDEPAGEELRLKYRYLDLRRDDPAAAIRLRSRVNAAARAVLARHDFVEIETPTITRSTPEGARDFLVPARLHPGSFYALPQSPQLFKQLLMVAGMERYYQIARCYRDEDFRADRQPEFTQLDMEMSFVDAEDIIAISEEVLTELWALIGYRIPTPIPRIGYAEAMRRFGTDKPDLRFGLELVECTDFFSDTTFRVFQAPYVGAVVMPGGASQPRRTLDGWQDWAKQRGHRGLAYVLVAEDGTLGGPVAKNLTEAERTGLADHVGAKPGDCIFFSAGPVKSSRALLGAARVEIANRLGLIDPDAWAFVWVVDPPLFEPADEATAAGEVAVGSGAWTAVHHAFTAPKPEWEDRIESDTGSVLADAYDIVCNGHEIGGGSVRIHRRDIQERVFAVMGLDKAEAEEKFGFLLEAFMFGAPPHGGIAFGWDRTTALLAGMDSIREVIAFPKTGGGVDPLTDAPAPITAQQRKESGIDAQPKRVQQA
Description: Assay for Asp RNA synthetase-1 from Mycobacterium tuberculosis. The experiment is classed as functional. Also noted: scale not given: direction of the effect not stated beside the values. The following applies: 30 µM.

The target of experiment [2] is Shiga toxin 2 (Escherichia coli O157:H7) (UniProt P09385+P09386). Description: E. coli 0.157:H7 Shiga Toxin SOP - stx2 screening assay. Type of experiment: functional. The arrangement: scale not given: direction of the effect not stated beside the values. As to conditions: 30 µM.

Regarding `CCc1nc2n(n1)CC(Nc1cc(C)nc3ncnn13)CC2` (configuration not stated), the results for the Percent Effect in experiment [1] and in experiment [2] were -4.28% and 2.96%, respectively.
As to `CCc1nc(C2CCCN(C(=O)c3cccc4c3ccn4C)C2)no1` (configuration not stated), the results for the Percent Effect in experiment [1] and in experiment [2] were -0.845% and 4.78%, respectively.
As to `O=C(CN1CCOC(Cn2cccn2)C1)NCCc1ccc(F)cc1` (configuration not stated), the Percent Effect in experiment [1] is 4.34%; in experiment [2], 12%.
As for `O=C1NCCCCC1Sc1nnc(-c2cccnc2)n1C1CC1` (configuration not stated), the Percent Effect was -3.62% in experiment [1] and 7.22% in experiment [2].
For `Cc1nc2ccccn2c1CN(Cc1cccnc1)CC1CCCO1` (configuration not stated), in that order: 8.51% and -8.1%.
For `O=S(=O)(N(Cc1ccccn1)C1CC1)N1CCCC1c1ccco1` (configuration not stated), in that order: 2.62% and -10.3%.
Taken in the same sequence, the figures for `Cc1cc(C2CCCN2Cc2cc(=O)n(C)c(=O)n2C)on1` (configuration not stated) were 0.485% and 14.1%.
For the compound `CSCC(=O)N1CCCC(n2ccnc2C(C)C)C1` (configuration not stated), the Percent Effect was -2.84% in experiment [1] and 28.1% in experiment [2].
For `OC1CCCN(Cc2c(-c3ccco3)[nH]c3ncccc23)C1` (configuration not stated), in that order: -0.134% and 6.33%.
For `Cn1cccc1C(=O)N1CCN(CC2CC2)c2ncccc2C1`, in that order: 2.01% and -11.1%.
Regarding `O=S(=O)(C1CC1)N1CC[C@]2(C[C@@H](Oc3ccccn3)CO2)C1`, the Percent Effect in experiment [1] is -1.12%; in experiment [2], -6.89%.
As to `Cc1nn2cccnc2c1C(=O)N1CCCC(Nc2ccccc2)C1` (configuration not stated), the Percent Effect in experiment [1] stood at 1.98%; in experiment [2], 8.26%.
Regarding `CCn1cc(CN(C)S(=O)(=O)c2ccc(Cl)cc2)cn1`, the figures for the Percent Effect in experiment [1] and in experiment [2] were -1.31% and -34%, respectively.
Taken in the same sequence, the figures for `Cc1cc(C)n(C2CCCN(C(=O)c3cc(C4CC4)on3)C2)n1` (configuration not stated) were -7.81% and -32.5%.
On to `CC(Cc1ccco1)NC(=O)Nc1ccc(N2CCOCC2)nc1` (configuration not stated), for which the Percent Effect in experiment [1] is -3.59%; in experiment [2], 15%.
In the case of `COCC(=O)N1CCCC1c1ccnc(Nc2cnccn2)n1` (configuration not stated), the Percent Effect in experiment [1] is 0.0744%; in experiment [2], 1.15%.
Taken in the same sequence, the figures for `Cc1ccc2cnn(CCC(=O)Nc3c(C)nn(C)c3C)c2c1` were 0.535% and -34.7%.
Regarding `Cc1cccc(CN2CCC3(CCN(Cc4ccccn4)C3)C2=O)c1` (configuration not stated), the Percent Effect in experiment [1] was 0.956%; in experiment [2], -19.6%.
Taken in the same sequence, the figures for `Cc1nn(C)c(N(C)C)c1CNCC(O)c1ccccc1` (configuration not stated) were -4.11% and -17.5%.
Taken in the same sequence, the figures for `CS(=O)(=O)NCc1nnc2n1CCN(Cc1cccs1)C2` were -4.17% and 3.79%.
For the compound `Cc1ncc(CNC(=O)Nc2cc(C(F)(F)F)c[nH]c2=O)s1`, the Percent Effect in experiment [1] is 2.67%; in experiment [2], -19.6%.
For `CCN1CCN(S(=O)(=O)c2cc(Cl)c(Cl)cc2C)CC1`, in that order: -2.76% and -10.7%.
For `COc1ccc(CN(C)[C@@H]2CN(C(=O)c3cccs3)C[C@H]2O)cc1`, in that order: -4.54% and 12%.
With `Cc1ncsc1CN1C[C@@H]2COC[C@]2(COc2ccc(C#N)cn2)C1`, the Percent Effect was -0.365% in experiment [1] and -16.3% in experiment [2].
For `Cc1ccccc1CSCCn1nc2ccccn2c1=O`, in that order: -1.33% and 26.4%.
For `O=S(=O)(CCCN1CCCC1Cn1cccn1)c1ccccc1` (configuration not stated), in that order: -2.01% and -4.23%.
Consider `c1nc2n(n1)CC(NCc1nc(-c3ccsc3)no1)CC2` (configuration not stated), for which the results for the Percent Effect in experiment [1] and in experiment [2] were 4.69% and 10.5%, respectively.
On to `COc1ccccc1N1CCC(CNCc2cccc(OC)c2OC)C1` (configuration not stated), for which the Percent Effect was 10.8% in experiment [1] and -7.96% in experiment [2].
Turning to `O=C(O)[C@]12CCCN(Cc3ccccc3)C[C@H]1CN(c1ncccn1)C2`, the values for the Percent Effect in experiment [1] and in experiment [2] were 6.32% and -14.8%, respectively.
For `CCc1nnc(CN2CCN(C(=O)c3cc4ccccc4[nH]3)CC2)o1`, in that order: -2.68% and 8.5%.
For `Cc1ccc(NC2CCN(C(=O)CCc3ccco3)CC2)nn1`, the values for the Percent Effect in experiment [1] and in experiment [2] were 0.0874% and 19.2%, respectively.
Taken in the same sequence, the figures for `COc1c(CNCc2cccc(CS(C)(=O)=O)c2)c(C)nn1C` were 1.7% and 20.4%.
As for `COc1cc(CNCc2ccnc(N3CCOCC3)c2)cc(Cl)c1OC`, the Percent Effect was determined as 6.73% in experiment [1] and 24.1% in experiment [2].
In the case of `Cc1cc(C(F)(F)F)nn1CC(C)C(=O)Nc1ccncc1` (configuration not stated), the Percent Effect in experiment [1] is 2.67%; in experiment [2] it was -18.1%.
For `CCn1ccnc1CN1CCN(C(C)C(=O)N2CCC(C)CC2)CC1` (configuration not stated), in that order: -3.5% and -22.7%.
With `CCS(=O)(=O)c1ccccc1N1CCC(NC(=O)c2ccc[nH]2)CC1`, the results for the Percent Effect in experiment [1] and in experiment [2] were -2.04% and 9.33%, respectively.
For `O=C(CC1CCCC1)N1CCCC(c2n[nH]c3nccnc23)C1` (configuration not stated), in that order: -1.74% and 19.5%.
As to `CC(C)n1cc(CN2CCCN(C(=O)c3cc(Cl)c[nH]3)CC2)cn1`, the Percent Effect in experiment [1] amounted to 5.29%; in experiment [2], 3.9%.
On to `Cc1cc(-c2cnn(CCNC(=O)c3cccnc3)c2C2CC2)on1`, for which the Percent Effect is 0.491% in experiment [1] and -2.62% in experiment [2].
Taken in the same sequence, the figures for `COc1ncccc1C(=O)N1CCC(c2nnc(C3CC3)o2)CC1` were 3.02% and 0.085%.
For `COc1c(CNC2CCSc3ccc(F)cc32)c(C)nn1C` (configuration not stated), in that order: 0.879% and -10.4%.
`CN(CCN1CCOCC1)C(=O)CCCc1ccccc1`: the figures for the Percent Effect in experiment [1] and in experiment [2] were -6.41% and 0.944%, respectively.
Taken in the same sequence, the figures for `CCn1nc2c(cc1=O)CN(Cc1nc3ccccc3c(=O)[nH]1)CC2` were -3.91% and 1.48%.
Taken in the same sequence, the figures for `COc1cc(CCC(=O)NCC2CCCN2C)ccc1OCC(F)(F)F` (configuration not stated) were 1.43% and 22.2%.
In the case of `COc1cc(CNCc2ccc(C(C)O)cc2)cc2c1OCO2` (configuration not stated), the Percent Effect in experiment [1] is -6.24%; in experiment [2], -48%.
Consider `O=C(NCCCN1CCOCC1)c1ccn(-c2ccc3ccccn23)n1`, for which the Percent Effect in experiment [1] is 3.71%; in experiment [2], -18.9%.

These data come from ChEMBL document CHEMBL3988442, “University of Dundee, Small-Polar-MMV Screening Library” (2021).
